# Screens (PubChem)
# A selection: hits, their analogues and other compounds. The true share with any hit is near 4.1%.
# MazEF act: MazEF (E. coli) toxin RNase activation. FAM/BHQ RNA-DNA oligo cleavage fluorescence, 5 h. activation, % at 20 µM. hit rate 0.32% among 350,000. AID 504720; in the data active means activation above about 50%
# Target sequence (P0AE70 whole entry, looked up): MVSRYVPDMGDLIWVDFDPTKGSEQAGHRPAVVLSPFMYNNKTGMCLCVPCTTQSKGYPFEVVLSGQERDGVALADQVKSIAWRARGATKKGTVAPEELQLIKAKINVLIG
# BoNT F protease: blocks Botulinum neurotoxin F light chain protease; AID 588497; Multiplex microsphere protease cleavage assay, flow cytometry; inhibition, % at 10 µM; hit rate 0.22% among 360,000; in the data active means inhibition above about 35%, passing the limit was not always enough; inconclusive means no clear call, values can overlap the other calls; further: plate controls were buffer without enzyme for full effect and enzyme alone for no effect
# Bead autofluor: compound fluorescence in toxin protease inhibitor counterscreen; compound autofluorescence counterscreen, microsphere flow cytometry; active compounds read high; fluorescence intensity (concentration not given with the values); hit rate 3.1% among 360,000; AID 624483; in the data active means fluorescence intensity above about 16000; inconclusive means no clear call, values can overlap the other calls
# BoNT A protease: inhibitors of Botulinum neurotoxin A light chain protease; multiplex microsphere protease substrate cleavage, flow cytometry; inhibition, % at 10 µM; hit rate 0.17% among 360,000; further: plate controls were buffer without enzyme for full effect and enzyme alone for no effect
# DUSP3 inh: blocks human VHR1 dual specificity phosphatase; recombinant VHR phosphatase, pNPP absorbance; AID 1654; hit rate 0.52% among 290,000; inhibition, % at 13.3 µM; in the data active means inhibition above about 50%
# Target sequence (P51452 whole entry, looked up): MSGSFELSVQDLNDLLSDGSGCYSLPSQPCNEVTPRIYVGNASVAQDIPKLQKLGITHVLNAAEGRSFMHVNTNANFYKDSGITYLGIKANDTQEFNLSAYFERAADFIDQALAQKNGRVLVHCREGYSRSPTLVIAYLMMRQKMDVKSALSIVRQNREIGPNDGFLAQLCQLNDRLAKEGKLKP
# Anthrax LF prot: blocks Bacillus anthracis lethal factor protease; AID 588501; hit rate 0.12% among 360,000; inhibition, % at 10 µM; multiplex microsphere protease cleavage assay, LF; P15917; further: plate controls were buffer without enzyme for full effect and enzyme alone for no effect
# An asterisk follows results filed as active; ? = inconclusive; . = no result given. Unless noted, no stated cut-off is given here; in the data, active means inhibition above about 30%; inconclusive means no clear call, values can overlap the other calls; inactive means below that.
SMILES,MazEF act,BoNT F protease,Bead autofluor,BoNT A protease,DUSP3 inh,Anthrax LF prot
Cc1cc(O)c(C(C)C)cc1NC(=S)Nc1cc(C(C)C)c(O)cc1C,3.8,1.1,3875,-0.2,.,-6.9
Cc1ccc(Cl)cc1NC(=O)CCNC(=O)N1CC(=O)Nc2ccccc21,4.9,5.3,5344,0.1,-14.6,-2.2
O=c1c2ccccc2nc(-c2ccoc2)n1-c1ccccc1,-0.1,-0.6,20668*,?,23.4,-1.4
CCOC(=O)CCCCC(=O)c1[nH]c(=O)[nH]c1CSc1nnc2c3cc(Br)ccc3n(C)c2n1,.,.,.,.,-7.0,.
CC(C)C(CCNC(=O)CC(Cc1ccccc1)c1ccco1)c1ccco1 (configuration not stated),-2.2,-3.3,17138*,-1.3,4.1,-2.4
CN(C(=O)Nc1ccc(Cl)cc1)c1c2c(nn1C)CCCC2,1.6,-6.5,23809*,?,31.9,-3.3
Cc1ccccc1NC(=O)C1CCN(c2cnccn2)CC1,1.7,-4.8,21599*,-2.0,22.0,-2.7
CCn1c(SCC(=O)NCc2ccco2)nnc1-c1cccs1,-1.6,5.8,19582*,?,-12.0,-6.7
CCCCn1c(Nc2ccccc2)nc2ccccc21,-6.4,-3.9,16689*,-1.0,9.9,-1.6
O=C(Oc1ccc2ccccc2c1)c1cncc(Br)c1,0.0,-6.8,11232,-0.3,7.8,0.2
O=C(NCc1cccnc1)c1sc2cc(Cl)ccc2c1Cl,0.4,-11.7,11830,-0.5,50.3*,-0.3
CCn1nc(-c2cccs2)nc2c(=O)n(C)c(=O)nc1-2,-2.4,.,.,.,90.0*,.
O=C(COc1ccccc1)Nc1nc(-c2ccc(S(=O)(=O)N3CCOCC3)cc2)cs1,3.9,3.3,4490,0.5,22.2,0.1
CC1=C(C(=O)N2CCCCCC2)CC(CC(=O)NC2CCCCC2)C(=O)N1CCC1=CCCCC1 (configuration not stated),.,-4.2,6798,-0.5,.,-1.0
CCCSc1ncnc2[nH]ncc12,3.3,-8.5,3027,0.3,.,-8.5
Cc1ccc2nc(-c3ccc(C#N)cc3)c(Cc3ccccc3)n2c1,.,3.5,6129,1.1,.,-3.6
CCn1c(COc2ccc3c(c2)CCCC3)nnc1SCC(=O)Nc1nccs1,-3.3,0.8,20125*,-0.4,6.2,-2.2
C=CCn1c(CCNC(=O)c2cccs2)nnc1SCC(=O)Nc1cccc(C(C)=O)c1,3.6,-8.9,3386,-0.5,7.1,-2.8
Cc1ccc2[nH]c3c(=O)n(CCCN4CCN(C)CC4)cnc3c2c1,2.5,-5.7,23434*,-3.2,12.9,-0.3
CC1(C)CC(=O)C2=C(C1)N(CC1CCCO1)C(=O)C2(NC(=O)c1cccnc1)C(F)(F)F (configuration not stated),4.9,-5.9,17055*,-2.6,22.1,0.1
Cc1nn(-c2ccccc2)c(C)c1C1C(C#N)=C(N)Oc2n[nH]c(C)c21 (configuration not stated),2.3,35.8*,3695,3.5,3.3,4.9
O=C(CSc1nnc2scc(-c3ccccc3)n12)c1ccc2c(c1)OCCO2,54.8*,5.5,5635,0.7,25.0,-2.5
COc1ccc(-n2cc(-c3ccc(Br)cc3)[nH]c2=S)cc1,-2.0,-4.1,4313,0.0,-8.9,0.2
COc1cccc(CN2CC(C(=O)NCCn3ccc(C)n3)CCC2=O)c1 (configuration not stated),3.6,1.3,6379,-0.4,1.3,0.0
O=C(O)c1cccc(S(=O)(=O)Nc2ccccc2C(=O)NCCc2ccccc2)c1,-5.9,-2.0,5215,-2.5,-2.4,3.2
SMILES,MazEF act,BoNT F protease,Bead autofluor,BoNT A protease,DUSP3 inh,Anthrax LF prot
COCCN(C(=O)CSc1nc2ccc(OC)cc2[nH]1)c1c(N)n(Cc2ccccc2)c(=O)[nH]c1=O,-4.1,-5.3,6431,-3.7,.,-0.1
O=C(NCCc1ccccc1)c1cccnc1,0.9,-0.3,3365,-0.1,3.0,-0.9
CC(C)C[C@H]1COc2cccc(N3CCN(Cc4ccccc4F)CC3)c2S(=O)(=O)N1,.,-1.1,5736,0.8,.,3.5
N#Cc1cc2cc(Cl)ccc2[nH]c1=O,.,1.3,5934,0.5,.,-0.5
O=C(c1ccc(Cl)cc1)c1cnc(-c2ccccc2)s1,-4.4,.,.,.,26.9,.
CC(C)(C)Nc1nc(SCc2ccccc2)nc(N2CCOCC2)n1,-9.8,-6.7,23358*,?,7.1,-4.9
Cc1nn(-c2ccccc2C(=O)O)c(=O)c2ccccc12,-1.1,-1.7,22783*,0.4,21.9,-3.1
